Test results taken from ChEMBL document CHEMBL3988442, “University of Dundee, Small-Polar-MMV Screening Library” (2021).
Among all 48,000 compounds or so, about 13,000 (27%) showed an effect of 50% or more. This is one part of the list.

tested on: Wolbachia pipientis; assay: Anti-Wolbachia Cell-Based Screen; format: functional; set-up: scale not given: in the data most compounds retested in dose-response had high values; details: 5 µM

Structure (SMILES) | Percent Effect [%]
N#Cc1cccnc1N1CCCN(C(=O)CCn2cncn2)CC1 | 103.6
CCCn1cc(C(=O)N2CCOC(c3nc(-c4cccs4)no3)C2)cn1 (centres undefined) | 93.77
Cc1noc(C2CCCN(CC(=O)N3CCc4ccccc4C3)C2)n1 (centres undefined) | 4.147
C1CC(CN2C[C@@H]3C[C@@H](c4nnc(C5CC5)o4)O[C@@H]3C2)CCO1 | 101.2
CCN(CC)S(=O)(=O)N1CCCC(c2nccn2Cc2cccnc2)C1 (centres undefined) | -1.362
Cc1ccc2[nH]c(CO[C@H]3CN(c4ccc(C#N)cn4)C[C@H]3F)nc2c1 | 0.4241
CCn1cc(CN2CCCN(C(=O)c3ccn(C)c(=O)c3)CC2)cn1 | -5.674
COc1ccc(S(=O)(=O)N2C[C@@H]3CN(C)CCO[C@@H]3C2)cc1 | 104.2
CS(=O)(=O)NCC1CCCCN1C(=O)c1csc(-c2ccsc2)n1 (centres undefined) | 11.05
Cc1cnc(CNC(=O)CCCn2cnc3ccccc3c2=O)cn1 | 123.4
O=C(O)C(F)(F)F.O=C(c1cscn1)N1CCc2c(COCC3CC3)cncc2C1 | 89.35
Cc1cc(CN(C)C(=O)c2ccc(C(F)(F)F)nc2)no1 | 4.429
COc1cc(C(C)NCc2c[nH]nc2C)ccc1OCCO (centres undefined) | -5.579
COc1cccc(CN(C)C(=O)CN2CCN(CCO)CC2)c1 | -4.711
COC(=O)CCNC(=O)c1ccoc1CN1c2ccccc2CC1C (centres undefined) | -5.639
CCCS(=O)(=O)NCc1cccnc1OCc1ccccc1 | 9.301
COc1ccccc1OC1CCN(c2nc(N)nc3[nH]cnc23)CC1 | -23.58
COc1cccc2[nH]cc(CCNC(=O)N3CCOCC3C3CC3)c12 (centres undefined) | -14.93
O=C(NCCNC(=O)C1CC1)c1cnc(-c2ccccc2)nc1 | 15.61
CC(C)[C@@H](CO)Nc1cc(-c2cn[nH]c2)ncn1 | 127.6
CCOCCC(=O)N(C)c1ccc(F)c(Cl)c1 | -4.782
CCOC(=O)NCCC(=O)NCc1ccc(Oc2ccc(F)cc2)nc1 | -9.89
O=C(c1coc(COc2ccccc2F)n1)N1CCCO1 | 104.9
CC(C)C1=NOC(c2nc(Cc3ccccc3)no2)C1 (centres undefined) | -12.61
CCn1cc(NC(=O)NCCN2CCc3ccccc3C2)cn1 | 123.6
Cc1ccc(CN2C[C@H]3CN(C(=O)c4ccno4)CCN3C2=O)cc1 | -7.285

Structure (SMILES) | Percent Effect [%]
CN1CCC2(C=C(C(=O)N(C)C)c3ccccc32)CC1 | 111.1
O=C(NC1CCC1)[C@@H]1C[C@@H]2CCN(CCc3ccccc3)C[C@H]2O1.O=C(O)C(F)(F)F | 2.186
O=C(Nc1ccc(N2CCCCC2)cn1)C1CCCN1C(=O)C1CC1 (centres undefined) | 5.13
COc1ccccc1OCc1cc(C(=O)N2CCC(C(C)O)CC2)n[nH]1 (centres undefined) | 7.435
CS(=O)(=O)N1CCC(c2nnc3ccc(C(=O)N4CCCC4)cn23)C1 (centres undefined) | -3.487
CCn1nccc1C(=O)N1CCCCC1CCc1ccc(O)cc1 (centres undefined) | 1.71
CC(=O)NCC(=O)N1CCN(CCN(C)C)c2ncccc2C1.O=C(O)C(F)(F)F.O=C(O)C(F)(F)F | -13.2
COc1ccc(CNC[C@@]2(COc3cccnc3)C[C@@H](O)[C@@H](O)C2)cc1.Cl | -5.616
COC(=O)C(NC(=O)C(C)C)c1cc(F)ccc1F (centres undefined) | -7.207
CCCS(=O)(=O)N1CCn2cc(CNc3ccccn3)nc2C1.O=C(O)C(F)(F)F | -1.498
CN(Cc1nnc(C2CC2)n1C)C1CCN(Cc2ccccc2)C1 (centres undefined) | -8.297
CC(=O)N1CC(C(=O)Nc2cccc(OC(F)F)c2)C1 | 13.11
COCCn1ccnc1C1CCCN(C(=O)c2cc(F)cc(F)c2)C1 (centres undefined) | 83.8
c1cc(-c2c[nH]nc2C2CCCCC2)nc(N2CCCCCC2)n1 | 78.4
CCN(CC1=CCN(C)CC1)C(=O)CCOC | 97.45
CC(C)Cn1nc2ccc(S(=O)(=O)N3CCC(C)CC3)cn2c1=O | 132.8
Cc1cscc1C(=O)Nc1cncnc1N(C)C | -5.667
CCc1nc(NC(=O)Cc2csc(-c3nnc[nH]3)n2)sc1C | 3.287
COCCN1C[C@@H](C)[C@@]2(COCCN(C(=O)c3ccoc3)C2)C1 | 1.711
Cc1noc([C@@H]2C[C@H]3OCC[C@H]3N(S(=O)(=O)c3cccnc3)C2)n1.O=C(O)C(F)(F)F | -2.374
Cc1cc(Cn2cncc(Br)c2=O)on1 | 0.4664
CCc1ncnc2c1CCN(C(=O)Cc1ccccn1)CC2 | -1.286
CCCC(C)NC(=O)c1ccc(-c2ccco2)[nH]c1=O (centres undefined) | 12.91
COc1cc2c(cc1OC)CN(C(=O)Cn1nc(C)cc1C)CC2 | 1.135
CCOC(=O)c1ccc(Nc2ccc(OC)c(N3CCCC3=O)c2)nc1 | -0.2575
O=C(c1ccccn1)C1CCCN(c2nccc(CCC(F)(F)F)n2)C1 (centres undefined) | 2e-14

Structure (SMILES) | Percent Effect [%]
CC(C)(C)OC(=O)NCCNC(=O)c1cnc(-c2ccccc2)nc1 | -9.911
CCS(=O)(=O)N1CC[C@@H]2[C@H](COCC3CC3)CN(C)C(=O)[C@@H]2CC1 | 34.67
c1coc(-c2nnc([C@H]3CCN(Cc4ccc5c(c4)OCO5)C3)o2)c1 | -14.45
Cc1ccc(OC2CCN(CCn3cncn3)CC2)cc1 | -5.94
COCCn1ccc(NC(=O)Nc2cccc(C#N)c2)n1 | 15.59
CCN(CC)CCSc1nnc(N2CCN(c3ccccc3)CC2)s1 | -12.7
CCOc1cc(=O)n2c(c1C(=O)OCc1ccc(OC)cc1)CCCC2 | 91.51
CCOC(=O)N1CC(=O)N(Cc2cccc(OC)c2OC)CC(O)C1 (centres undefined) | 107.9
Cc1noc(C)c1CN1Cc2cnn(C)c2C(COCC2CC2)C1.O=C(O)C(F)(F)F.O=C(O)C(F)(F)F (centres undefined) | -11.34
Cc1ccc(CN2CCC3(CCC3NC(=O)c3ccn(C)c3)CC2)s1.O=C(O)C(F)(F)F (centres undefined) | 90.78
Cc1noc(C)c1CNc1cc(N2CCCC2CO)ncn1 (centres undefined) | -3.514
COc1c(CNCC(O)c2cccc(F)c2)c(C(C)C)nn1C (centres undefined) | 6.756
COCCCNC(=O)CN(C)Cc1ccc(F)cc1Cl | -11.13
CC(C)n1cc(C(=O)NCCCc2csc(N)n2)cn1 | -8.171
Cc1nccc(N2CCC(=O)N(Cc3ccc(F)cc3)C(C(C)C)C2)n1 (centres undefined) | -4.712
CC(C)Oc1ccc(C(=O)Nc2nncs2)cn1 | -3.461
Cc1nc(N2CCCC2)nc2c1CCN(C(=O)C1CCCC1)CC2 | 4.07
O=C1NCCN1C1CCCN(Cc2nnc(-c3ccc(F)cc3)o2)C1 (centres undefined) | 8.098
CC(NC(=O)Cn1cccnc1=O)c1ccc(OC(F)(F)F)cc1 (centres undefined) | 5.256
CS(=O)(=O)N1CCC2(CC1)CC(Oc1ccccn1)CO2.O=C(O)C(F)(F)F (centres undefined) | 10.24
Cc1cccc(=O)n1CCCNc1nc(N(C)C)nc2c1CCNCC2 | -26.54
CSc1nc2cc(C)n(CC(N)=O)c2c(=O)n1CC(C)C | 0.2317
COCCC(=O)N1CCC2(CN(Cc3cccc(F)c3)C2)C1 | -10.24
CCCC(O)CN1CCC(=O)N(CCOC)Cc2ccccc21 (centres undefined) | 121.9
COc1nn(C)c2c1CCCN(C(=O)c1c[nH]cn1)C2 | -44.84
C[C@@H]1CN(C(=O)CCCN2CCOCC2)C[C@@]1(O)C1CC1 | -18.09

Structure (SMILES) | Percent Effect [%]
CC(O)(CNC(=O)NCc1cccc(-n2cncn2)c1)c1ccco1 (centres undefined) | 22.01
Cc1cccc(-n2nc(CC(C)C)nc2CCn2ccc(=O)[nH]c2=O)c1 | 22.44
COCC(=O)N1CCCC(C)(c2nncn2C)C1 (centres undefined) | 100.7
NC(=O)CN1CC2(CCC1=O)CCN(Cc1cc(F)cc(F)c1)CC2 | 6.606
Cc1ccc(S(C)(=O)=O)cc1C(=O)NS(=O)(=O)c1cccs1 | 20
Cc1ccc(N2CCC3(CCC(=O)N3Cc3ccncc3)CC2)nn1.O=C(O)C(F)(F)F | 117.9
CN(CC(=O)N(C)C1CCCCC1)Cc1nc2c(cnn2C)c(=O)[nH]1 | 2.622
Cn1cc(CN2CCCC(CCCc3ccccn3)(C(N)=O)C2)cn1 (centres undefined) | 84.15
CC(c1nccs1)n1cc(-c2cc(CN3CCCCC3)cs2)nn1 (centres undefined) | 17.2
CC(C)n1ccnc1CN1CCOC(C)(C(=O)N2CCOCC2)C1 (centres undefined) | 127.3
CCn1cc2c(n1)C(COC)CN(C(=O)COc1ccccc1)C2 (centres undefined) | -10.51
CCC(NCc1ncc[nH]1)c1nc(C(F)(F)F)cs1 (centres undefined) | -16.74
CC(=O)Nc1cc(-c2cccc(F)c2F)n[nH]1 | 88.91
CCc1nc(CCNC(=O)C2CC2)sc1C | -12.51
Cc1nc(C)c(C(=O)N2CCCC2(C)C(=O)NC2CCCC2)o1 (centres undefined) | 148.2
Cc1c(C(=O)N2CCC2(C)C)nnn1-c1cccc2cnccc12 | 16.96
O=C(NC1CC1)c1nc2c(s1)CCCN2c1ccccc1 | 3.118
Cc1ccc(C(C)NCc2cn(CCC(N)=O)c3ccccc23)cc1C (centres undefined) | -0.5436
CCC1CCCCCN1C(=O)c1ccc(N2CCC(O)CC2)cc1 (centres undefined) | 94.71
CN(C)Cc1cnc(C2CCN(C(=O)c3cc(F)cc(F)c3)C2)[nH]1 (centres undefined) | 116.9
C[C@@H]1CN(C(=O)c2cc(COc3ccc4c(c3)OCO4)[nH]n2)C[C@H](C)O1 | -15.32
Cc1cc(C(C)NC(=O)c2cnc3onc(C)c3c2)c(C)o1 (centres undefined) | 7.597
O=C(Cn1cccn1)N1CCC(Oc2cnccn2)CC1 | 4.434
Cc1cnn(CC2CCCCN2C(=O)c2ccc(CN(C)C)cc2)c1 (centres undefined) | 17.54
COC(=O)NC1(C(=O)Nc2ccc(-c3cc[nH]n3)cc2)CCCC1 | -10.93
CCOC(=O)CN(CC(F)(F)F)C(=O)c1nc(C)n2ccccc12 | -24.45
